High-throughput results deposited in PubChem BioAssay by National Center for Advancing Translational Sciences (NCATS).
A selection: hits, their analogues and other compounds. The true share with any hit is near 1.5%.
rTrxR1 inhibitor: inhibitors of rat thioredoxin reductase 1; Potency, µM (series often up to 114 µM), for inactives: at the top dose activity change, negative = inhibition, usual class: inhibitors; AID 588453; actives 1% (n = 390,000); O89049; recombinant rTrxR1, NADPH fluorescence consumption, selenite substrate; further: potency means the concentration at half of the fitted maximal effect; nearly all actives have a fitted effect of over 65% in size
Target sequence (O89049 whole entry, looked up): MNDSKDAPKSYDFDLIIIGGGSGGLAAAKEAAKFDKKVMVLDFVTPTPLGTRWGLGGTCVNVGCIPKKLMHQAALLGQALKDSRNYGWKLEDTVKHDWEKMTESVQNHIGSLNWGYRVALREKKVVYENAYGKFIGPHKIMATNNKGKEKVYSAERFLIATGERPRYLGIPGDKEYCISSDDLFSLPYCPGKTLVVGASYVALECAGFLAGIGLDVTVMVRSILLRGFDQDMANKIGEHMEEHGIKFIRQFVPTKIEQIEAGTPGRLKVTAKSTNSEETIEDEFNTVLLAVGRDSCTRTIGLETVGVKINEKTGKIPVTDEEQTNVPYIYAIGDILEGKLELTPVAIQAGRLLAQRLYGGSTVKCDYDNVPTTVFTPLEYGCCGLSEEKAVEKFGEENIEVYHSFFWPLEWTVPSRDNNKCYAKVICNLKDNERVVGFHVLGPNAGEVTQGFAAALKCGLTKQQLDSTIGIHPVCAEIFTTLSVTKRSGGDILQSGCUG
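Rat TrxR1 (90 nM in the dispensed reagent) was pre-reduced with 400 uM NADPH for 5 min at room temperature, then incubated with compound for 15 min. After 400 uM selenite was added, NADPH fluorescence (Ex 340/Em 450 nm) was followed for 8 min.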
TrxR1 substrate: is turned over as a substrate by rat TrxR1. AID 588456. Potency, µM (titrated, usually from 114 µM), for inactives: top-dose activity change, negative = substrate turnover. actives 0.01% (n = 390,000). purified TrxR1 substrate turnover, NADPH consumption readout. O89049; further: potency means the concentration at half of the fitted maximal effect; nearly all actives have a fitted effect of over 50% in size
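Rat TrxR1, dispensed at 90 nM, was prereduced with 400 uM NADPH (final) for 5 min at ~22 deg C, then incubated with compound 15 min before 400 uM selenite. A first-read NADPH fluorescence drop versus no-compound background flagged substrates.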
GALK inhibitor: inhibitors of human galactokinase | AID 1868 | Purified GALK, Kinase-Glo residual ATP luminescence | Potency, µM (titrated, usually from 57.5 µM), for the others: at the highest dose activity change, negative = inhibition, actives largely listed as inhibitors | actives 0.007% (n = 270,000); further: potency means the concentration at half of the fitted maximal effect
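Quantitative HTS: GALK 5 nM, ATP 35 uM, galactose 100 uM, 1 h room temperature, then luciferase-based ATP detection.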
USP1-UAF1 inh: blocks the human USP1/UAF1 deubiquitinase complex. O94782. recombinant USP1/UAF1, Ub-Rhodamine cleavage fluorescence. Potency, µM (doses to about 57.1 µM), inactives show at the highest dose activity change, negative = inhibition, usual class: inhibitors. actives 0.23% (n = 390,000); further: potency means the concentration at half of the fitted maximal effect; nearly all actives have a fitted effect of over 60% in size
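In this screen, compounds sit with the deubiquitinase complex (1nM) for 15 min at room temperature before Ub-Rho is added at 150nM final. Fluorescence rise is then followed for 6 reads every 60 seconds.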
Coupling enz: inhibits coupling enzyme system, counter-screen for aldolase hits; activity change, negative = inhibition, % at 58.2 µM, hits read low; AID 2472; actives 0.67% (n = 290,000); coupling enzyme system counterscreen, AmpLite Red fluorescence; in the data active means activity change below about -30%
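Coupling enzymes only (glyceraldehyde-3-phosphate) + compound, at 57.5 uM final, 10 min RT; add substrate/coupling/AmpLite Red mix, 20 min RT; fluorescence ex 525/em 598 nm. Actives flag coupling-system interference.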
* = called active by the depositor; ? = inconclusive; . = not tested or not shown; [ ] = another dose, or the depositor's remark. Unless noted, the call rests on the fitted dose curve; in most records, active means well fitted curve in the direction sought with a large enough effect; inconclusive means small, poorly fitted or top-dose-only effect, or another doubt; inactive means no such curve, though single readings can be large; an effect the other way counts as inactive or inconclusive. On the % scale 0 is the no-effect control and ±100 the full control effect.

SMILES | rTrxR1 inhibitor | TrxR1 substrate | GALK inhibitor | USP1-UAF1 inh | Coupling enz
COc1cc(C(=O)N(Cc2cccnc2)Cc2cc3cc4c(cc3[nH]c2=O)OCCO4)cc(OC)c1OC | -7% | 74% | 3% | -19% | -50*
CCOc1cc(N2CCOCC2)c(OCC)cc1NS(=O)(=O)c1ccc(Cl)s1 | -3% | -3% | 3% | -17% | -45*
O=C(c1ccc2c(=O)n(CCc3ccccc3)c(=O)[nH]c2c1)N1CCN(C(=O)c2ccco2)CC1 | 1% | 4% | . | . | .
Nc1ccc2nc(CN3CCOCC3)[nH]c2c1 | 15% | 22% | 0% | ? | -32*
O=C(NC(NNc1ccc([N+](=O)[O-])cc1)(C(F)(F)F)C(F)(F)F)c1ccc(F)cc1 | 28µM* | -25% | 1% | -19% | 0
C=CCn1c(SCC(=O)NCC2CCCO2)nc2scc(-c3ccc(OC)cc3)c2c1=O (stereo not given) | -12% | -16% | 4% | -5% | 0
O=c1c2cc(N3CCOCC3)ccc2[nH]c(=S)n1CCCN1CCCC1 | 0% | 10% | -1% | -22% | 0
COc1cc(C(=O)Nc2ccncc2)cc(OC)c1OC | 17% | 6% | -1% | -5% | 1
CC(=O)N1CCc2cc(S(=O)(=O)C(C)CC(=O)NCc3ccc(C)o3)ccc21 (stereo not given) | 11%[57.1 µM] | -8%[57.1 µM] | 0% | -12% | 1
COc1cccc(OCc2cc(C3Nc4ccccc4C(=O)N3c3ccccc3)ccc2OC)c1 (stereo not given) | 41% | 47% | . | . | .
COc1ccc(C2=NO[C@@H]3C(=O)N(c4cccc(C)c4C)C(=O)[C@H]23)cc1OC | 2% | 3% | -1% | -18% | 1
O=C(Nc1ccncc1)C1C(=O)c2ccccc2N(Cc2ccccc2)C1=O (stereo not given) | -7% | -1% | . | . | .
COC(=O)CN1C(=S)N(c2ccc(OC)cc2)C(=O)/C1=C/c1ccc(N2CCOCC2)cc1 | 1% | -13% | -1% | 28µM* | -3
CCN(CC)c1ccc(C(=O)O)cc1 | 2% | -7% | 1% | 3% | -1
O=C1C([N+](=O)[O-])=C(O)c2cccc3cccc1c23 | . | . | -3% | . | -51*
COc1ccc(N2CCN(C(=O)CSc3nc4[nH]ncc4c(=O)n3-c3cccc4ccccc34)CC2)cc1 | 11%[57.1 µM] | 10%[57.1 µM] | -2% | -15% | -10
Cc1nnnn1/C(=C\c1ccccc1)C(=O)OCC(=O)Nc1cccc(S(=O)(=O)N(C)C)c1 | 13µM* | -8% | . | -13% | .
COc1cc(C)c2ccccc2n1 | 7% | 5% | . | . | .
Cc1ccc(F)c(C2C3C=CCC(C)C3C(=O)N2Cc2ccccc2)c1 (stereo not given) | -14% | -7% | . | . | 2
Cc1oc(-c2ccc(Cl)cc2)nc1CS(=O)CC(=O)NC1CCCCC1 (stereo not given) | 25µM* | 15% | -1% | -16% | .
N#C/C(=C\c1ccc(C#N)cc1)C(=O)c1ccccc1 | ? | 1%[57.1 µM] | -1% | -15% | 0
COc1cc(C(=O)O)c([N+](=O)[O-])c(OC)c1OC | 19% | 4% | . | -22% | 0
O=C(O)Cc1sc(N/N=C\c2ccncc2)nc1-c1ccccc1 | 3.2µM* | -8% | -5% | -18% | 3
CC(C)NC1=C(Cl)C(=O)c2ccccc2C1=O | ? | 0%[57.1 µM] | 2% | ? | -42*
CC(=O)OCC1=C(C(=O)OC(C)(C)C)N2C(=O)[C@@H](NC(=O)Cc3ccccc3)[C@H]2SC1 | 6.3µM* | 3% | . | -20% | .
SMILES | rTrxR1 inhibitor | TrxR1 substrate | GALK inhibitor | USP1-UAF1 inh | Coupling enz
CCOc1cc(CNc2ccc(O)cc2)cc(Br)c1OCc1ccccc1F | ? | -4% | -4% | ? | -56*
O=c1[nH][nH]c(=S)n1C1CCCCC1 | -12%[57.1 µM] | -6%[57.1 µM] | 3% | -12% | -39*
COc1ccc(S(=O)(=O)/N=C2\C=C(Nc3ccc(O)cc3)C(=O)c3ccccc32)cc1 | -15% | -7% | 1% | 7.1µM* | -32*
COc1ccc(S(=O)(=O)N2CN(Cc3ccco3)c3nc4ccccc4nc32)cc1 | 35µM* | 22% | -2% | ? | -3
COc1cc(/C=C2\SC(=Nc3ccc(Cl)c(C(=O)O)c3)NC2=O)c(Br)c(Br)c1O | -36% | -20% | -5% | 18µM* | 8
Cc1cccc2cc(CN(CC3CCCO3)C(=O)c3ccco3)c(=O)[nH]c12 (stereo not given) | 16µM* | 9% | -2% | -6% | 0
CN(Cc1ccc(Cl)cc1)C(=O)CCl | 6.3µM* | 3% | -2% | -25% | 0
O=C(N/N=C\C=C\c1ccc([N+](=O)[O-])o1)c1cccs1 | 7.9µM* | -3% | 0% | -22% | 0
CC[C@H](C)[C@H](NC(=O)[C@H](C)NC(=O)[C@H](CC(=O)O)NC(=O)[C@H](CO)NC(=O)[C@@H](N)Cc1cnc[nH]1)C(=O)N[C@@H](Cc1ccccc1)C(=O)N[C@H](C(=O)N[C@@H](CCC(N)=O)C(=O)N[C@@H](CCC(N)=O)C(=O)N[C@@H](Cc1ccc(O)cc1)C(=O)N[C@@H](CO)C(=O)N[C@@H](CCCCN)C(=O)N[C@@H](CC(C)C)C(=O)N[C@@H](CC(C)C)C(=O)N[C@@H](C)C(=O)N[C@@H](CCCCN)C(=O)N[C@@H](CC(C)C)C(=O)N[C@@H](C)C(=O)N[C@@H](CC(C)C)C(=O)N[C@@H](CCC(N)=O)C(=O)N[C@@H](CCCCN)C(=O)N[C@@H](Cc1ccc(O)cc1)C(=O)N[C@@H](CC(C)C)C(=O)N[C@@H](C)C(=O)N[C@@H](CO)C(=O)N[C@H](C(=O)N[C@@H](CC(C)C)C(=O)NCC(=O)N[C@@H](CO)C(=O)N[C@@H](CCCNC(=N)N)C(=O)N[C@H](C(=O)N[C@@H](CO)C(=O)N1CCC[C@H]1C(=O)N1CCC[C@H]1C(=O)N1CCC[C@H]1C(N)=O)[C@@H](C)O)[C@@H](C)CC)[C@@H](C)O | . | . | . | . | 1
COc1ccc(CSc2nc(C)cc(=O)[nH]2)cc1Br | 20% | 11% | 1% | -5% | 13
COc1ccccc1N1CCN(C2=Nc3cccc4cccc2c34)CC1 | 16%[57.1 µM] | -7% | -1% | -9% | -18
Cc1ccc(C(=O)NC2(O)C(=O)c3ccccc3C2=O)cc1C | 17%[57.1 µM] | -3% | ? | ? | -19
CSCC[C@H](NC(=O)[C@H](CC(C)C)NC(=O)[C@H](CO)NC(=O)[C@H](CCC(=O)O)NC(=O)[C@H](CC(C)C)NC(=O)[C@H](Cc1ccc(O)cc1)NC(=O)[C@H](CCCCN)NC(=O)[C@H](CCCCN)NC(=O)[C@H](C)NC(=O)[C@H](CO)NC(=O)[C@H](CC(C)C)NC(=O)[C@H](CCC(N)=O)NC(=O)CNC(=O)[C@H](CC(C)C)NC(=O)[C@H](CC(C)C)NC(=O)[C@H](CCCCN)NC(=O)[C@H](CO)NC(=O)[C@H](Cc1ccccc1)NC(=O)[C@H](CC(=O)O)NC(=O)[C@H](CO)NC(=O)[C@@H](NC(=O)[C@H](Cc1ccccc1)NC(=O)[C@@H](NC(=O)CNC(=O)[C@H](CC(=O)O)NC(=O)[C@H](C)NC(=O)[C@@H](N)Cc1cnc[nH]1)C(C)C)[C@@H](C)O)C(N)=O | . | . | . | . | 1
Cc1cc(=S)cc(C)n1CCO | 35µM* | 0% | . | -18% | 0
Cc1ccc(S(=O)(=O)NCCC(=O)Oc2ccc3ccc(=O)oc3c2)cc1 | 56µM* | 94% | 3% | -9% | 0
O=S(=O)(c1ccc(Cl)cc1)c1nc(-c2ccccc2F)oc1NCc1ccccc1 | 92% | 43% | . | ? | .
CCOC(=O)C1CCCN(c2cc(NCCCO)c([N+](=O)[O-])c3nonc23)C1 (stereo not given) | . | . | 1% | . | -3
C=CCn1c(SCC(=O)NCc2ccco2)nnc1-c1ccc2ccccc2n1 | 79µM* | -7% | -1% | -1% | 3
COc1cccc(OC)c1OCCN(C)C | -7% | -6% | 0% | -1% | -34*
COc1ccccc1NC(=O)Nc1nn(C)c2cccc(N(C)C)c12 | -9%[57.1 µM] | 11%[57.1 µM] | 4% | -5% | -34*
CCn1cc(C(=O)NCc2ccc(C)o2)c2cc(OC)c(OC)cc2c1=O | 22µM* | -1% | 1% | -17% | -5
CCN1CCN(C(=S)c2ccc(Cl)cc2)CC1 | -17%[57.1 µM] | -7%[57.1 µM] | -3% | -6% | -54*
COC(=O)c1ccc(CCc2cc(O)ccc2O)cc1 | 56µM* | -15% | . | -6% | .
O=C(N/N=C/c1cccnc1)c1ccccc1OCc1ccc(Cl)cc1 | . | . | -1% | . | -10
Cc1cc(NS(=O)(=O)c2ccc(NC(NC(=O)C(C(F)(F)F)C(F)(F)F)(C(F)(F)F)C(F)(F)F)cc2)no1 | 10µM* | 4%[57.1 µM] | -6% | -25% | -1
SMILES | rTrxR1 inhibitor | TrxR1 substrate | GALK inhibitor | USP1-UAF1 inh | Coupling enz
O=C(CCN1CCc2ccccc2C(c2ccccc2)C1)c1ccc2c(c1)OCCO2 (stereo not given) | 1.1µM* | -12% | -2% | -21% | 11
C[C@H]1Cc2c(COc3ccccc3)nc3c(c2CO1)CN(C(=O)C1CC1)CC3 | . | . | . | . | 4
O=C1C(=C(I)I)c2ccccc2-c2ccccc21 | 0.89µM* | -29%[57.1 µM] | . | 28µM* | .
Oc1ccc(Cl)cc1C1C=C(c2ccc3c(c2)OCO3)NC(c2ccc(Br)cc2)N1 (stereo not given) | ? | -2% | . | . | .
Cc1cc[n+](C2CCCCC2)c2ccccc12 | 9% | -1% | . | . | .
Nc1nc(NCc2ccc(Cl)cc2)c2[nH]cnc2n1 | 24% | 3% | . | . | .
